Laboratory results as given in PubChem BioAssay (NCI).
About 79,000 compounds went through this panel and 15% of them were active in at least one assay; those are over-represented in the sample as a whole. Activity calls are given as the source filed them. Cut-off read from the data, not from the text of the source: active = growth inhibition above about 70%; inactive = the rest.

Tests used:
[1] = NCI Yeast Anticancer Drug Screen. Data for the rad50 strain (AID 155);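 note: 0% = growth of vehicle-only cultures of the same strain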; details: S. cerevisiae rad50 strain growth inhibition; at 50.0 µM; hits give high values
How it was run: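 Inhibition values express reduced yeast growth in compound-treated cultures relative to vehicle-treated controls.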

[2] = NCI Yeast Anticancer Drug Screen. Data for the mec2-1 strain (AID 157); details: S. cerevisiae mec2-1 strain, at 50.0 µM, hits give high values
How it was run: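 Test agents were screened against the mec2-1 yeast strain, with defined DNA repair or cell cycle alteration. Growth was scored as inhibition against vehicle-only controls.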

[3] = NCI Yeast Anticancer Drug Screen. Data for the sgs1 mgt1 strain (AID 161);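 note: 0% = growth of cultures given vehicle only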; details: S. cerevisiae sgs1 mgt1 strain, at 50.0 µM, hits give high values
How it was run: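 Test agents were incubated with a DNA-repair-mutant yeast strain. Growth was then read and compared against vehicle-treated controls.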

[4] = NCI Yeast Anticancer Drug Screen. Data for the cln2 rad14 strain (AID 165);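 note: 0% = growth equal to vehicle treated cultures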; details: S. cerevisiae cln2 rad14 strain, at 50.0 µM, hits give high values
How it was run: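 Growth of compound-exposed yeast (cln2 rad14 genotype) measured and expressed as inhibition relative to vehicle.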

[5] = NCI Yeast Anticancer Drug Screen. Data for the bub3 strain (AID 167); details: S. cerevisiae bub3 mutant strain, at 50.0 µM, hits give high values
How it was run: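 Steps: expose the mutant yeast strain to compound; grow alongside vehicle-treated cultures; measure growth; express inhibition against the vehicle cultures.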

[6] = NCI Yeast Anticancer Drug Screen. Data for the mlh1 rad18 strain (AID 175); details: S. cerevisiae mlh1 rad18 strain growth inhibition; at 50.0 µM; hits give high values
How it was run: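 In this whole-cell yeast screen, a strain with altered DNA damage repair is challenged with compound, and its growth is measured against matched vehicle-treated controls.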

Measured: growth inhibition

CCOc1ccccc1N(CCN(C)C)C(=O)C(c1ccccc1)c1ccccc1
inactive: [1] 20.9% | [2] -18.7% | [3] 1.05% | [4] -7.7% | [5] 25.6% | [6] 31.8%

O=[N+]([O-])C1C2C=CC(C2)[C@H]1c1ccco1 (some centres not stated)
inactive: [1] -7.85% | [2] -15.2% | [3] -24.7% | [4] 20.2% | [5] -14.8% | [6] -4.95%

Nc1cc(=O)n(C2CC(O)C(CO)O2)cn1 (configuration not stated)
inactive: [1] 7.25% | [2] 2.05% | [3] 11.5% | [4] 1.95% | [5] -13.3% | [6] 5.6%

CC(=O)c1c[nH]c(=O)c2cc3c(cc12)OCO3
inactive: [1] -42.8% | [2] -14.1% | [3] -7.85% | [4] -10.4% | [5] 12.8% | [6] -8.3%

CSc1nc(N)n2nc(C3CC3)cc2n1
inactive: [1] 5.5% | [2] -10.8% | [3] 16.1% | [4] 21.4% | [5] 15.9% | [6] 3.4%

S=C(S)NCCCn1ccnc1
inactive: [1] -11.8% | [2] 23.8% | [3] -14.8% | [4] -15.9% | [5] -30.7% | [6] -0.8%

CN(CC(=O)O)c1ncc2c(n1)-c1ccccc1SC2
inactive: [1] 20.5% | [2] 4.95% | [3] 5.15% | [4] 10.3% | [5] -14.3% | [6] -6.3%

COc1cc(/C=N/NC(=O)Cc2cccc3ccccc23)ccc1O
inactive: [1] 21.1% | [2] 9.5% | [3] 3.05% | [4] -5.3% | [5] 39.4% | [6] 8.8%

CCOC1(c2ccccc2)CCNCC1
inactive: [1] 21.9% | [2] -0.65% | [3] 29.4% | [4] 15.7% | [5] 16.3% | [6] 12.9%

Cc1ccc(C(=O)N/N=C/c2ccc(N(C)C)cc2Cl)cc1
inactive: [1] 39.5% | [2] 20.2% | [3] 16.4% | [4] 22.9% | [5] 61% | [6] 21.9%

C=CCNC(=S)Nc1cccc(OC(=O)Nc2ccc(Cl)c(Cl)c2)c1
inactive: [1] -16.4% | [2] -11.2% | [3] -18.4% | [4] -23.1% | [5] 1% | [6] -12.4%

Cc1cc(Cl)c(=O)n(-c2ccc(Cl)cc2)n1
inactive: [1] 27.3% | [2] -4.6% | [3] 9.45% | [4] 4.7% | [5] 15.3% | [6] 44.9%

Cc1nc2cccc([N+](=O)[O-])c2n1CCCN(C)C
inactive: [1] 1.7% | [2] 6.5% | [3] 11.9% | [4] -8.9% | [5] 18.3% | [6] 10.1%

C=CN1C(=O)c2ccccc2C1=O
inactive: [1] -12.8% | [2] -12.4% | [3] -8.95% | [4] 6.3% | [5] -6.5% | [6] -24%

CC(C)(C)c1cc(C2OC(N)=C(O)C2=O)cc(C(C)(C)C)c1O (configuration not stated)
inactive: [1] 13.4% | [2] 11.1% | [3] 24.7% | [4] 13.8% | [5] 5.4% | [6] 32.2%

COC(=O)C(=O)c1c(C(=O)OC)nc2nnc(N)n2c1-c1ccc(OC)cc1
inactive: [1] -13.4% | [2] 0.6% | [3] -0.5% | [4] -26.5% | [5] 8.2% | [6] -14.9%

Oc1ccc(-c2nc(-c3ccccc3)c(-c3ccccc3)[nH]2)cc1
inactive: [1] -23.1% | [2] -14.9% | [3] -1.1% | [4] -46.3% | [5] -8.3% | [6] 4.05%

CN(CC#N)[C@H]1CCC[C@]1(O)C#C[Si](C)(C)c1ccccc1
inactive: [1] 9.15% | [2] -19.8% | [3] 19.1% | [4] 30.9% | [5] 9.05% | [6] 1.55%

CC(=O)c1ccco1
inactive: [1] 17.8% | [2] 16.4% | [3] -5.15% | [4] -43% | [5] 1.25% | [6] 13.1%

COc1ccc(-c2ccc(Cc3ccc(-c4ccc(OC)cc4)o3)o2)cc1
inactive: [1] 4.35% | [2] -0.35% | [3] 6.7% | [4] -72.7% | [5] -6.4% | [6] 1%

O=C(NNc1ccccc1)/C(=C/c1ccc2c(c1)OCO2)NC(=O)c1ccccc1
inactive: [1] 15.8% | [2] 9.5% | [3] -29.6% | [4] -6.2% | [5] 1.35% | [6] 4.55%

Cc1ccc(C(=O)c2ccc(O)cc2)cc1
inactive: [1] -25.4% | [2] -7.65% | [3] -6.5% | [4] -21.8% | [5] -7.6% | [6] -14.2%

CC(=O)O[C@H]1C[C@H]2CC[C@@]1(C)C2(C)C
inactive: [1] 0.85% | [2] -4.45% | [3] -5.55% | [4] -24.8% | [5] -1.1% | [6] 7.95%

O=C(O)C1COCOC1c1ccccc1 (configuration not stated)
inactive: [1] -1.6% | [2] -10.3% | [3] 3% | [4] -14.9% | [5] -4.05% | [6] 6.9%

CCC(CO)NC(=O)c1cccnc1 (configuration not stated)
inactive: [1] -13.5% | [2] -8.3% | [3] -2.85% | [4] -19% | [5] -7.6% | [6] 2.25%

NC(=O)c1cn(C2OC(CO)C(O)C2O)c2nc(N)nc(N)c2c1=O (configuration not stated)
inactive: [1] 19% | [2] 19.4% | [3] 14.3% | [4] 3.9% | [5] 23.1% | [6] 45.1%

CCCC1=C(OC)C(=O)c2c(C)cc(Cl)nc2C1=O
active: [3] 86.2% | [4] 78.8% | [5] 87.5%
inactive: [1] 48.5% | [2] 48.2% | [6] 38.9%

CC1=CC(=O)C(O)C2(C)C(CCC3(C)OCCO3)C=C(O[Si](C)(C)C(C)(C)C)CC12 (configuration not stated)
inactive: [1] 21.6% | [2] -2.5% | [3] 1.2% | [4] 18.4% | [5] 5.15% | [6] 7%

CC1=Cc2cc3[n-]c(cc4nc(cc5[n-]c(cc1n2)c(C)c5CCC(=O)O)C(CCC(=O)O)=C4C)cc3C.[Cu+2]
inactive: [1] 0.9% | [2] -0.9% | [3] 10.3% | [4] -49.5% | [5] 15.2% | [6] -0.5%

Oc1ccc(Cn2c(-c3ccc(O)cc3)nc3ccccc32)cc1
inactive: [1] -6.95% | [2] -5% | [3] -10.1% | [4] 5.05% | [5] 1.4% | [6] -13.3%

CCc1cccc(CC)c1NC(=O)c1ccccc1Br
inactive: [1] 2.5% | [2] 1.85% | [3] 15.7% | [4] 16.3% | [5] -0.05% | [6] 21.2%

COC(=O)c1ccc(C(=O)OC)c2nc3cc(C)ccc3nc12
inactive: [1] -39.1% | [2] -2.3% | [3] -16.2% | [4] 10.1% | [5] 8.65% | [6] 14.4%

O=c1cccc(CCc2ccccc2)[nH]1
inactive: [1] -8.85% | [2] -9.35% | [3] -9.6% | [4] 0.6% | [5] -0.55% | [6] -16.4%

Cc1nc(NS(=O)(=O)c2ccc(N)cc2)nc(C)c1Br
inactive: [1] -9.75% | [2] -9.55% | [3] 4.1% | [4] -52% | [5] -14.7% | [6] -15.1%

CC(=O)C(C)c1nc(=S)[nH]c(=S)[nH]1 (configuration not stated)
inactive: [1] 11.4% | [2] 12.2% | [3] 22.4% | [4] 9.1% | [5] -1.35% | [6] 4.85%

O=C1C2C(C(=O)N1c1cccc3ccccc13)C1(Cl)C(Cl)=C(Cl)C2(Cl)C1(Cl)Cl (configuration not stated)
active: [1] 91% | [2] 93.7% | [3] 94.6% | [4] 91.5% | [5] 89.3% | [6] 94.5%

O=S(=O)(c1ccccc1)C1CCCCC1I (configuration not stated)
inactive: [1] 45.9% | [2] 3.5% | [3] 21.4% | [4] -30.5% | [5] 23.7% | [6] 18.8%

COC1=NCc2ccccc2-c2ccccc21
inactive: [1] -16.1% | [2] -21.2% | [3] -17.9% | [4] 8.55% | [5] 27.5% | [6] -28.9%

COc1ccc(N2C(=O)/C(=C\c3ccc(N(CCC#N)CCC#N)cc3)N=C2COc2ccccc2)cc1
inactive: [1] 0.8% | [2] -2.2% | [3] 4.45% | [4] 8.7% | [5] -1.35% | [6] 1.3%

CSc1nc2c(N)nc(N)nc2nc1C
inactive: [1] 5.9% | [2] 0.2% | [3] 0.75% | [4] -31.6% | [5] -16.7% | [6] 11.5%

O=S1CCS(=O)CCS(=O)CC1 (configuration not stated)
inactive: [1] -17.1% | [2] -2.3% | [3] -0.6% | [4] -18.6% | [5] -0.4% | [6] -9.7%

CCCCCCP(=O)(CCCC)CCCC
inactive: [1] 38.1% | [2] 11.9% | [3] 41.2% | [4] -20.9% | [5] -12% | [6] -0.2%
